FAS-TE inh = inhibitors of human fatty acid synthase thioesterase domain; P49327; recombinant FAS-TE, OMFH fluorogenic substrate, fluorescence endpoint; inhibition, % at 15 µM; actives 0.67% (n = 360,000); AID 602261;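 active means compounds whose normalised, plate-corrected inhibition of enzyme fluorescence in the single-dose primary screen is 50% or more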;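 further: 0% = DMSO with enzyme and 100% = substrate without enzyme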
GRIN3A LBD mod = modulates the human NR3A ligand-binding domain; AID 1259313; actives 2.5% (n = 340,000); Tm shift relative to glycine control, % at 25 µM; NR3A LBD differential scanning fluorimetry, Tm shift; 0% = protein alone, 100% = glycine-bound protein;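 active means melting temperature shift of at least 10% of the positive control shift, at one fixed dose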
ADAM10 inh = ADAM10 inhibition, QFRET primary screen; O14672; recombinant ADAM10, EDANS/DABCYL FRET peptide cleavage, 3 h; inhibition, % at 7 µM; actives 0.62% (n = 370,000);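 active means inhibition above a per-campaign cutoff equal to the mean of compounds falling between control-based bounds plus 3 SD, cut at about 20% in these data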;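 further: 0% = DMSO wells while the 100% control is not disclosed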
ADAM17 inh = inhibitors of human ADAM17. P78536. recombinant ADAM17, EDANS/DABCYL FRET peptide cleavage. inhibition, % at 6.95 µM. actives 0.83% (n = 370,000);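 active means inhibition above the mean of compounds lying between control limits plus 3 SD, set per campaign, cut at about 8.5% in these data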;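 further: 0% = DMSO-only wells as the low control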
KLK7 zymogen act = activators of human kallikrein-7 zymogen; P49862; purified proKLK7, EDANS-DABCYL substrate fluorescence; 100% is mature enzyme control, 0% vehicle; activation, % at 7 µM; actives 0.9% (n = 370,000); AID 652039;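 active means activation above the mean of all tested compounds plus 3 SD, computed per campaign excluding outliers beyond control limits, cut at about 13% in these data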
Target sequence (P49862 whole entry, looked up): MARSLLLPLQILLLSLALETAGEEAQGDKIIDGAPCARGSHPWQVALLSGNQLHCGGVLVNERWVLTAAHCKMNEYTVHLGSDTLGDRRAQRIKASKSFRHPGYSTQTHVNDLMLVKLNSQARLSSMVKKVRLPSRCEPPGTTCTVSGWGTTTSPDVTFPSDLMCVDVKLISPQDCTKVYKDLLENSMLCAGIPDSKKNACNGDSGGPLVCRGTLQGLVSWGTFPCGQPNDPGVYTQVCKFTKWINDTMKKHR
FAS-TE inh conf = confirmation of human fatty acid synthase thioesterase inhibitors; AID 624325; actives 45% (n = 2,300); recombinant FAS-TE, OMFH fluorogenic substrate, fluorescence; shares compounds with FAS-TE inh; inhibition, % at 15 µM;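 active means compounds inhibiting the enzyme by at least 50% at 15 µM in any one of the replicates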;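 further: 0% = enzyme with DMSO only and 100% = wells lacking enzyme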
Starred values were filed as active, the others as inactive; · = no result given. This is a sample that favours compounds with a hit; in the whole collection about 4.6% have one here.

SMILES | FAS-TE inh | GRIN3A LBD mod | ADAM10 inh | ADAM17 inh | KLK7 zymogen act | FAS-TE inh conf
Cc1ccc(CS(=O)(=O)c2ncc(Cl)c(C(=O)Nc3ccc(OC(F)F)cc3)n2)cc1 | 52* | -5 | 7 | -1 | -1 | 43
COC(=O)[C@]12C[C@H](CC(=O)NCc3cccc(C(F)(F)F)c3)C(=O)N(Cc3ccc(Cl)cc3Cl)C1=C[C@H](COCc1ccccc1)O[C@@H]2C | · | · | -2 | -2 | 0 | ·
COc1ccc(OC)c(S(=O)(=O)N2CCC(C(=O)NCc3cccs3)CC2)c1 | · | · | 3 | 2 | 0 | ·
Cc1cccc(C)c1N1CCN(C(c2ccnc3ccccc23)c2nnnn2-c2ccc3c(c2)OCCO3)CC1 (stereo unspecified) | 79* | · | -13 | -2 | 0 | 2
COCc1c(Br)c(C)nc(OCC(=O)N/N=C/c2cc(C)n(-c3ccc([N+](=O)[O-])cc3)c2C)c1C#N | 62* | 2 | 0 | -3 | 1 | -3
C[C@@H]1ON(C)[C@H]2C[C@H]3c4[nH]c5cccc(-c6cccc(F)c6)c5c4CCN3C(=O)[C@@H]12 | · | · | -464 | -132 | -17 | ·
Cc1ccccc1OCC(=O)Nc1ccccc1N1CCOCC1 | 5 | 0 | 7 | -1 | 0 | ·
Cc1cc(C)c(C)c(S(=O)(=O)ON2C(=O)c3ccccc3C2=O)c1C | 90* | 1 | -131 | -47 | -1 | 95*
O=C(c1cc(C2CC2)on1)N(C1CCCCC1)C1CCOCC1 | · | · | -7 | -7 | 1 | ·
O=C(Nc1cccc(S(=O)(=O)N2CCCCC2)c1)c1ccc2c(=O)n3c(nc2c1)CCCCC3 | 60* | -9 | 8 | 5 | -1 | 22
O=Cc1s/c(=N\S(=O)(=O)c2ccccc2)n(CCCCl)c1Cl | 76* | 1 | 9 | 2 | 0 | 83*
CN(CCOc1ccccc1)CC(=O)Nc1ccc([N+](=O)[O-])cc1Cl | 60* | -5 | 10 | 3 | -1 | 39*
O=c1c([N+](=O)[O-])c(Cl)c2ccccc2n1Cc1ccccc1 | · | · | -11 | 1 | · | ·
COc1ccc(/C=C(\NC(=O)c2ccc([N+](=O)[O-])cc2)C(=O)N2CCOCC2)cc1 | 82* | -2 | 1 | -1 | 1 | 87*
Cc1ccc(NC(=O)CCC(=O)NNC(=S)Nc2ccccc2)c(C)c1 | -1 | 1 | 10 | 1 | 0 | ·
CN(CCO)c1cccc2c1S(=O)(=O)N(Cc1cn(Cc3ccc(Cl)cc3)nn1)Cc1ccccc1O2 | · | · | -4 | -3 | 1 | ·
CC1Cc2cc(-c3csc(NC(=O)Cc4cccs4)n3)ccc2N1S(C)(=O)=O (stereo unspecified) | 51* | -5 | 17 | 2 | 0 | 53*
CC(NC(=O)COC(=O)c1cc([N+](=O)[O-])ccc1N1CCOCC1)c1ccccc1 (stereo unspecified) | 73* | 1 | 1 | 4 | 0 | 85*
COc1cc2c(-c3ccc4cc[nH]c4c3)c(-c3ccc(C#N)cc3)oc(=O)c2cc1OC | 67* | 1 | -174 | -49 | -280 | 11
COc1cc2cc(CN(Cc3cccs3)C(=S)Nc3ccccc3)c(=O)[nH]c2cc1OC | 79* | 17* | -115 | -32 | -10 | 31
O=C1CN(C(=O)c2cc([N+](=O)[O-])ccc2Cl)C(c2ccccc2)c2cc(F)ccc2N1 (stereo unspecified) | 86* | -3 | -3 | 3 | 0 | 88*
O=C(NCCCCc1ccccc1)c1cc([N+](=O)[O-])cc([N+](=O)[O-])c1 | 52* | -5 | -4 | -1 | 0 | 53*
COC(=O)Cn1c(=NC(=O)c2nc3ccccc3s2)sc2cc(S(N)(=O)=O)ccc21 | -7 | -2 | -13 | -4 | 0 | ·
CC(C)C[C@@]12C(=O)N(c3cccc(Br)c3)C(=O)N1[C@H](c1ccc(Cl)cc1)[C@@H]1C(=O)N(C3CCCCC3)C(=O)[C@@H]12 | 92* | -1 | 0 | -1 | 0 | 19
Cc1ccc(-c2nn(Cc3ccccc3)cc2C(=O)N2CCN(c3ccccn3)CC2)cc1 | 8 | 2 | -6 | -10 | 0 | ·
O=[N+]([O-])c1cc(CS(=O)(=O)Oc2ccc(Cl)cc2)c(O)c([N+](=O)[O-])c1 | 57* | -4 | 6 | 0 | 0 | 68*
CCOC(=O)c1nn(-c2ccc(C)cc2)cc1O | -8 | 0 | -9 | -3 | -2 | ·

Source: PubChem
